The results in this text go back to PubChem BioAssay (NCATS).

Results filed as inconclusive are left out. Activity calls are given as the source filed them. Calls come from the whole dose curve; as a rule, active = well fitted cell-killing curve with a large enough effect; inconclusive = small, poorly fitted or top-dose-only effect, or effect the other way; inactive = no such curve, though single readings can be large or run the other way.
Potency is the fitted concentration of half-maximal effect.

One assay is described as follows: Quantitative High-Throughput drug screen in 47 multiple myeloma cell lines against the NCATS MIPE library collection: MM1S_ATCC cell viability assay (AID 1918980). Note: nearly all actives have a fitted effect of over 45% in size. The settings on record: MM1S myeloma viability, CellTiter-Glo ATP luminescence, 48 h; series mostly up to 45.8 µM. A digest of the protocol:
(§1)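 Viability after 48 h drug exposure was measured as ATP-dependent luminescence. Cells, 500 per well, sat at 37 °C under 5% CO2; DMSO wells set 100%, media-only wells 0%.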
On the technique in general: ATP-based viability assays read luminescence as a measure of living cells.
`O=C(OCC#CCSc1nnc(-c2cccc3ccccc23)o1)c1cc2ccccc2s1`: the Potency entry was “inactive”.

For `C[C@H](NC(=O)c1sccc1OCc1ccc(Cl)cc1)c1ccccc1`, the Potency is 18.7 µM (active).

Take `NC(=O)c1cccc(-c2cc(Nc3ccc(OC(F)(F)F)cc3)ncn2)c1`: the Potency entry was “inactive”.

For the molecule `CC1(C)CCC(CN2CCN(c3ccc(C(=O)NS(=O)(=O)c4ccc(NCC5CCOCC5)c([N+](=O)[O-])c4)c(Oc4cnc5[nH]ccc5c4)c3)CC2)=C(c2ccc(Cl)cc2)C1`, the Potency is 23.5 µM (active).

For `Nc1ncnc2c1ncn2[C@@H]1O[C@@H](CO)[C@H](O)[C@H]1O`, the Potency entry was “inactive”.

Turning to `CNC(=O)c1ccccc1Sc1ccc2c(C=Cc3ccccn3)n[nH]c2c1`, the Potency was 16.6 µM (active).

`O=C(Nc1cc(Cl)cc2c1[nH]c1cnccc12)c1cccnc1`: the Potency is 11.8 µM (active).

As to `O=C1NC(=O)C(=Cc2ccc3nccnc3c2)S1`, the Potency is 6.45 µM (active).

`CC(C)C(=O)Oc1ccc(CO)cc1[C@H](CCN(C(C)C)C(C)C)c1ccccc1`: the Potency entry was “inactive”.

Consider `NC1CCC(Nc2nc(Nc3ccc(C(=O)N4CCCCC4)cc3)c3ncn(-c4cccc(F)c4)c3n2)CC1` (stereo not drawn), for which the Potency entry was “inactive”.

`O=C(N[C@@H](c1ccccc1)[C@@H]1CCCCN1)c1cccc(C(F)(F)F)c1Cl`: the Potency was 20.9 µM (active).

As for `COc1cccc2c1CCCC2CCCN1CCN(C2CCCCC2)CC1` (stereo not drawn), the Potency is 20.9 µM (active).

On to `CC[C@H]1OC(=O)[C@H](C)[C@@H](O[C@H]2C[C@@](C)(OC)[C@@H](O)[C@H](C)O2)[C@H](C)[C@@H](O[C@@H]2O[C@H](C)C[C@H](N(C)C)[C@@H]2O)[C@](C)(O)C[C@@H](C)CN(C)[C@H](C)[C@@H](O)[C@]1(C)O`, for which the Potency is 18.7 µM (active).

With `Cc1cc(OCCCc2c(C(=O)O)n(Cc3cccnc3)c3c(-c4c(COc5ccc(N6CCN([S+](C)(=O)[O-])CC6)cc5)nn(C)c4C)cccc23)cc(C)c1Cl`, the Potency is 18.7 µM (active).

Turning to `CN[C@@H](C)C(=O)N[C@H]1CN(C(=O)CC(C)C)CC[C@H]2CC[C@@H](C(=O)NC(c3ccccc3)c3ccccc3)N2C1=O`, the Potency was 9.35 µM (active).

With `COc1cc2c(cc1OC)CN(CCc1ccc(NC(=O)c3cc(OC)c(OC)cc3NC(=O)c3cnc4ccccc4c3)cc1)CC2`, the Potency is 2.64 µM (active).

As for `N#CC1(c2ccc(NC(=O)c3cccnc3NCc3ccncc3)cc2)CCCC1`, the Potency result is “inactive”.

In the case of `CCOC1OC(=O)C[C@H]1NC(=O)[C@@H]1CCCN1C(=O)[C@@H](NC(=O)c1ccc(N)c(Cl)c1)C(C)(C)C` (stereo partly drawn), the Potency was 26.4 µM (active).

`Cc1c(O)cccc1C(=O)N[C@@H](CSc1ccccc1)[C@H](O)CN1C[C@H]2CCCC[C@@H]2C[C@@H]1C(=O)NC(C)(C)C`: the Potency is 20.9 µM (active).

As to `CC(=O)O[C@]1(C(C)=O)CC[C@@H]2[C@@H]3C[C@H](C)C4=CC(=O)CC[C@]4(C)[C@H]3CC[C@@]21C`, the Potency is 13.2 µM (active).

As for `CC(C)(Cc1ccc2ccccc2c1)NC[C@@H](O)COc1cccc(Cl)c1C#N`, the Potency is 16.6 µM (active).

As to `Cc1c(NC(=O)c2ccc(C(C)(C)C)cc2)cccc1-c1cn(C)c(=O)c(Nc2ccc(C(=O)N3CCOCC3)cc2)n1`, the Potency was 20.9 µM (active).

Take `C=C1C(=O)OC2C=C(C)CCC=C(C)CCC12` (stereo not drawn): the Potency is 23.5 µM (active).

The nature of a further assay: Quantitative High-Throughput drug screen in 47 multiple myeloma cell lines against the NCATS MIPE library collection: MM1R_ATCC cell viability assay (AID 1918981). Note: nearly all actives have a fitted effect of over 35% in size. The settings on record: MM1R multiple myeloma cells, CellTiter-Glo viability, 48 h; series mostly up to 45.8 µM. A digest of the protocol:
as §1
Consider `COCCOc1nc(-c2ccc(Cl)c(Cl)c2)n(-c2ccc(NC(=O)CCl)cc2)n1`, for which the Potency is 14.8 µM (active).

Turning to `CC1(C)CCC(CN2CCN(c3ccc(C(=O)NS(=O)(=O)c4ccc(NCC5CCOCC5)c([N+](=O)[O-])c4)c(Oc4cnc5[nH]ccc5c4)c3)CC2)=C(c2ccc(Cl)cc2)C1`, the Potency is 14.8 µM (active).

For `O=C(Nc1cccc(Br)c1)c1cccc(S(=O)(=O)N2CCCCCC2)c1`, the Potency is 18.7 µM (active).

`O=C(Nc1cc(Cl)cc2c1[nH]c1cnccc12)c1cccnc1`: the Potency is 1.87 µM (active).

In the case of `O=C1NC(=O)C(=Cc2ccc3nccnc3c2)S1`, the Potency is 8.12 µM (active).

Turning to `CC(C)C(=O)Oc1ccc(CO)cc1[C@H](CCN(C(C)C)C(C)C)c1ccccc1`, the Potency entry is “inactive”.

For the molecule `CCCCCNC(=O)N1CCC(CN(Cc2ccc(Cl)cc2)Cc2ccc([N+](=O)[O-])s2)C1` (stereo not drawn), the Potency was 14.8 µM (active).

`NC1CCC(Nc2nc(Nc3ccc(C(=O)N4CCCCC4)cc3)c3ncn(-c4cccc(F)c4)c3n2)CC1` (stereo not drawn): the Potency result is “inactive”.

Take `CN[C@@H](C)C(=O)N[C@H]1CN(C(=O)CC(C)C)CC[C@H]2CC[C@@H](C(=O)NC(c3ccccc3)c3ccccc3)N2C1=O`: the Potency is 14.8 µM (active).

Turning to `Cc1ccc(F)c(NC(=O)Nc2ccc(-c3cccc4[nH]nc(N)c34)cc2)c1`, the Potency is 23.5 µM (active).

As for `CC(C)(C)COc1ccc(-n2cc(C(=O)O)cn2)cc1C#N`, the Potency result is “inactive”.

Take `C[C@]12CCC3c4ccc(O)cc4CCC3C1CCC2=O` (stereo partly drawn): the Potency result was “inactive”.

As to `CCOC1OC(=O)C[C@H]1NC(=O)[C@@H]1CCCN1C(=O)[C@@H](NC(=O)c1ccc(N)c(Cl)c1)C(C)(C)C` (stereo partly drawn), the Potency result was “inactive”.

Regarding `Cc1c(O)cccc1C(=O)N[C@@H](CSc1ccccc1)[C@H](O)CN1C[C@H]2CCCC[C@@H]2C[C@@H]1C(=O)NC(C)(C)C`, the Potency is 18.7 µM (active).

Turning to `CC(=O)O[C@]1(C(C)=O)CC[C@@H]2[C@@H]3C[C@H](C)C4=CC(=O)CC[C@]4(C)[C@H]3CC[C@@]21C`, the Potency is 20.9 µM (active).

On to `Cc1cnc(C(=O)O)c[n+]1[O-]`, for which the Potency entry is “inactive”.

As to `O=C(O)[C@H]1O[C@H](Oc2cc3oc(-c4ccccc4)cc(=O)c3c(O)c2O)[C@H](O)[C@@H](O)[C@H]1O`, the Potency is 23.5 µM (active).

Regarding `Cc1c(NC(=O)c2ccc(C(C)(C)C)cc2)cccc1-c1cn(C)c(=O)c(Nc2ccc(C(=O)N3CCOCC3)cc2)n1`, the Potency was 20.9 µM (active).

Turning to `O=C(NC1CCOCC1)c1ccc(-c2cc(-c3cn[nH]c3-c3ccccn3)ccn2)cc1`, the Potency is 14.8 µM (active).

As for `C=C1C(=O)OC2C=C(C)CCC=C(C)CCC12` (stereo not drawn), the Potency was 23.5 µM (active).
